{
  "source": "PubChem BioAssay (NCI)",
  "note": "Values joined by “and” are separate entries in the source; they are usually repeats but may differ in a detail not shown here. Identical values can stand only once. Compounds without any hit were thinned out: in the full panel of roughly 83,000, 20% have a hit.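 In brief: 96-well plates, 48 h treatment, single concentration, percent growth endpoint.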 Active and inactive are the calls of the source. How the source made its calls: active means growth percent below 10; inactive means the rest.",
  "data": [
    {"test_system": "MCF7 breast", "assay": "NCI-60 one-dose screen, 48 h (100 = growth as untreated, 0 = no growth, -100 = all killed)", "conditions": "10 µM unless noted", "values": [
      {"smiles": "C=C1C2CCC3C4(C)CCCC(C)(C(=O)O)C4CCC3(C2)C1OC(=O)/C(C)=C/C", "note": "(stereo not given)", "growth": "1.75% [100 µM] (active) and 65.7% [100 µM] (inactive)"},
      {"smiles": "COc1c(O)ccc(C2=Cc3ccc(O)cc3OC2)c1OC", "growth": "-13.9% [100 µM] (active) and -13.3% [100 µM] (active)"},
      {"smiles": "O=C1C=CC=C/C1=C1\\N=C(c2ccccc2OCC(=O)c2ccc(Br)cc2)SS1", "growth": "77.7% [100 µM] (inactive) and 77% [100 µM] (inactive)"},
      {"smiles": "COc1ccc(/C=c2\\[nH]c3nc(=O)c(N4CCOCC4)c(N)n3c2=O)cc1", "growth": "56.5% [100 µM] (inactive) and 43.7% [100 µM] (inactive)"},
      {"smiles": "COc1ccc2nc(NC(=O)/C(C#N)=C/c3ccccc3)sc2c1", "growth": "4.79% [100 µM] (active) and 1.62% [100 µM] (active)"},
      {"smiles": "COc1ccc2c(C)cc(N/N=C/c3ccc(C)s3)nc2c1", "growth": "-55.5% [100 µM] (active) and -100% [100 µM] (active)"},
      {"smiles": "CC(=O)c1ccc(NC(=O)/C(CC(=O)/C=C/c2ccccc2)=N/NC(N)=S)cc1", "growth": "52.9% [100 µM] (inactive) and 4.14% [100 µM] (active)"},
      {"smiles": "COc1ccc2nc(N/N=C/c3ccc(C)s3)cc(C)c2c1", "growth": "-92.2% [100 µM] (active) and -100% [100 µM] (active)"},
      {"smiles": "CCCCCCCCCC(=O)CC(=O)c1c(O)cc(O)cc1O", "growth": "-63.3% [75 µM] (active) and -13.9% [75 µM] (active)"},
      {"smiles": "CC1CC(=O)N(N(C)C)C(C#N)(C#N)C1(C#N)C#N", "note": "(stereo not given)", "growth": "-67.7% [100 µM] (active) and -85.9% [100 µM] (active)"},
      {"smiles": "CC/C(Cl)=N\\OC(=O)Nc1ccc(OC)cc1", "growth": "-75.9% [100 µM] (active) and -79.9% [100 µM] (active)"},
      {"smiles": "CN(C)c1ccc(/C=N/n2c(-c3ccccc3)nc3ccccc3c2=O)cc1", "growth": "40.4% [100 µM] (inactive) and 21.1% [100 µM] (inactive)"},
      {"smiles": "COc1cc2oc3c(c(=O)c2c(O)c1/C=C/C(C)C)CCC(C)(C)Oc1cc(O)ccc1-3", "growth": "-61% [100 µM] (active) and -100% [100 µM] (active)"},
      {"smiles": "O=C(O)c1n[nH]nc1Cl", "growth": "94.1% [100 µM] (inactive) and 80.7% [100 µM] (inactive)"},
      {"smiles": "NC(Cc1ccc(S(=O)(=O)O)cc1)C(=O)NC(Cc1ccc(S(=O)(=O)O)cc1)C(=O)NC(Cc1ccc(S(=O)(=O)O)cc1)C(=O)NC(Cc1ccc(S(=O)(=O)O)cc1)C(=O)O", "note": "(stereo not given)", "growth": "87.7% [100 µM] (inactive) and 83.5% [100 µM] (inactive)"},
      {"smiles": "O=C1c2cccnc2-c2nccc3ccnc1c23", "growth": "-90.9% [100 µM] (active) and -100% [100 µM] (active)"},
      {"smiles": "C[N+](C)(CCNC(=O)c1cccc2cc3ccccc3nc12)Cc1ccc([N+](=O)[O-])s1", "growth": "37.1% [25 µM] (inactive) and 55.9% [25 µM] (inactive)"},
      {"smiles": "Cc1ccc(NC2=N/C(=C/c3ccccc3)C(Cl)=N2)cc1", "growth": "71.3% [100 µM] (inactive) and 75.4% [100 µM] (inactive)"},
      {"smiles": "CC(C)=CC(O)C/C(C)=C/CC/C(C)=C/CCC1(C)C(CCCO)/C(=C(/C)C=O)CCC1(C)O", "note": "(stereo not given)", "growth": "-22.6% [100 µM] (active) and -6.67% [100 µM] (active)"},
      {"smiles": "COC(=O)C(=O)C(C(=O)C(=O)Nc1nc2ccc(C)cc2s1)c1nc2ccc([N+](=O)[O-])cc2[nH]c1=O", "note": "(stereo not given)", "growth": "60.3% [100 µM] (inactive) and 57.7% [100 µM] (inactive)"},
      {"smiles": "O[C@H]1[C@H](O)[C@@H](Cn2nnc(-c3ccccc3)c2-c2ccccc2)OCO[C@@H]1Cn1nnc(-c2ccccc2)c1-c1ccccc1", "growth": "-62.6% [100 µM] (active)"},
      {"smiles": "C=CC(COC(=O)C(C)(C)OC(C)=O)c1ccc(OC(=O)C(C)C)c(OC)c1", "note": "(stereo not given)", "growth": "-68.4% [100 µM] (active) and -69% [100 µM] (active)"},
      {"smiles": "CNC(=S)c1nnsc1N", "growth": "19% [100 µM] (inactive) and 0.417% [100 µM] (active)"},
      {"smiles": "COc1ccc(N=C(C)C(C)=Nc2ccc(OC)cc2)cc1", "growth": "38.9% [100 µM] (inactive) and 11.1% [100 µM] (inactive)"},
      {"smiles": "Cc1ccc(OCC2OC(n3cnc4c(Cl)nc(Cl)nc43)CC2Oc2ccc(C)cc2)cc1", "note": "(stereo not given)", "growth": "-91.5% [100 µM] (active) and -93.1% [100 µM] (active)"}
    ]}
  ]
}
